SMILES strings stand for the structures. Several values for one entry are separate records, joined by “and”; a condition that tells them apart may be missing. Equal entries are not always repeated. Results filed as inconclusive are left out. Where a structure was tested more than once in an assay, its records may differ in their call. Activity calls are given as the source filed them. Rule for the calls, unless noted: active = hit-call score of the fitted dose curve at least 0.9, where 1 is the maximum; inactive = score below 0.9.

The nature of test [1]: ATG_Sox_CIS: Attagene CIS-FACTORIAL HepG2 Assay for human SRY-box transcription factor (SOX) (AID 2282960). The conditions noted are these: HepG2 Attagene cis-factorial SOX reporter, mRNA; actives raise or lower the signal. The essentials: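 HepG2, cis reporter units, 24 h exposure. Reporter mRNA: RT-PCR → FAM labelling → HpaI → CE fluorescence. Bidirectional fit vs DMSO.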

Test [2] concerns the target Transcription factor Sp1 (Homo sapiens) (UniProt P08047). As to the kind of experiment: ATG_Sp1_CIS: Attagene CIS-FACTORIAL HepG2 Assay for human Specificity Protein 1 (Sp1) (AID 2282961). The conditions noted are these: HepG2 Sp1 cis-reporter transcription, actives raise or lower the signal. The essentials:
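Liver-derived HepG2 cells, cis-element reporter library, 24 h treatment; RNA isolated, cDNA amplified with reporter-specific primers, FAM-labeled fragments sized on capillary analyzer. DMSO baseline, bidirectional curve fit.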

Test [3] in a line: ATG_SREBP_CIS: Attagene CIS-FACTORIAL HepG2 Assay for human Sterol Regulatory Element Binding (SREBP) (AID 2282962). Conditions: HepG2 Attagene cis-factorial SREBP reporter, mRNA; actives raise or lower the signal. The essentials: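 Readout: fluorescent reporter-transcript peaks resolved by capillary electrophoresis after RT-PCR. Cells were human HepG2 carrying transfected cis-promoter reporter constructs, dosed for 24 h. Gain or loss of signal was fitted against DMSO controls.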

The target of test [4] is Signal transducer and activator of transcription 3 (Homo sapiens) (UniProt P40763). Nature of the test: ATG_STAT3_CIS: Attagene CIS-FACTORIAL HepG2 Assay for human Signal Transducer and Activator of Transcription 3 (STAT3) (AID 2282963). Conditions: HepG2, Attagene cis-factorial STAT3 reporter transcription; actives raise or lower the signal. The essentials: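 Readout: fluorescent reporter mRNA fragments resolved by capillary electrophoresis. Setup: HepG2 transfected with MRTUs reporting endogenous transcription-factor activity, dosed 24 h. Gain or loss of signal fitted bidirectionally against DMSO control.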

A short description of test [5]: ATG_TA_CIS: Attagene CIS-FACTORIAL HepG2 Assay for human TA Basal Promoter (AID 2282964). The conditions noted are these: HepG2 Attagene CIS-factorial TA basal promoter reporter; actives raise or lower the signal. The essentials: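 Steps: transfect HepG2 with MRTUs; dose 24 h; isolate RNA, DNase-treat, reverse-transcribe; PCR and FAM-label reporter cDNA; digest with HpaI 2h at 37 C; run capillary electrophoresis. Activity fitted both directions against DMSO.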

The nature of test [6]: ATG_TCF_b_cat_CIS: Attagene CIS-FACTORIAL HepG2 Assay for human T-Cell-Factor with beta-catenin (TCF/b-cat) (AID 2282965). Conditions: HepG2 TCF/beta-catenin cis-reporter transcription, actives raise or lower the signal. The essentials:
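Cells of the HepG2 line carry transiently transfected reporter units whose promoters respond to endogenous factors. Twenty-four hours post-dosing, reporter mRNA induction is measured by fluorescent RT-PCR and capillary electrophoresis, with DMSO as baseline.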

A short description of test [7]: ATG_TAL_CIS: Attagene CIS-FACTORIAL HepG2 Assay for human TAL Basal Promoter (AID 2282966).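 Note: background control endpoint measuring basal TAL promoter reporter mRNA not a specific factor.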 The conditions noted are these: HepG2 Attagene cis-factorial TAL promoter reporter; actives raise or lower the signal. The essentials:
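Transiently transfected HepG2 (cis-regulated reporter units), 24 h treatment, mRNA read by fluorescent CE after RT-PCR; bidirectional fit, DMSO baseline.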

Test [8] is described as follows: ATG_TGFb_CIS: Attagene CIS-FACTORIAL HepG2 Assay for human Transforming Growth Factor (TGF) (AID 2282967). Conditions: HepG2 Attagene CIS TGFb reporter, mRNA transcription; actives raise or lower the signal. The essentials: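 Cells were dosed for 24 hours, after which total RNA was reverse-transcribed and reporter sequences amplified, labeled and sized by capillary electrophoresis. Activity was fitted in both directions against DMSO.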

Test [9] is described as follows: ATG_VDRE_CIS: Attagene CIS-FACTORIAL HepG2 Assay for human Vitamin D Receptor Element (VDRE) (AID 2282968). The conditions noted are these: HepG2 VDRE cis-reporter transcription, actives raise or lower the signal. The essentials: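 Transient MRTU transfection of HepG2, 24 h compound exposure. Readout: reporter transcripts via RT-PCR and capillary electrophoresis, fluorescence. Bidirectional fit vs DMSO.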

For test [10], the target named is Nuclear receptor subfamily 1 group I member 3 (Homo sapiens) (UniProt Q14994). As to the kind of experiment: ATG_CAR_TRANS: Attagene TRANS-FACTORIAL HepG2 Assay for human Constitutive Androstane Receptor (CAR) (AID 2282969; active = hit-call score of the fitted dose curve at least 0.9, where 1 is the maximum;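 note: activators raise reporter mRNA above DMSO so AC50 marks induction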). Conditions: HepG2 Attagene TRANS-FACTORIAL CAR reporter. The essentials:
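Transiently transfected HepG2, multiplex TRANS reporters (CAR-Gal4 chimera driving GAL4-UAS reporter). 24 h dosing. Readout: reporter transcript by RT-PCR + capillary electrophoresis, fluorescence intensity; positive direction vs DMSO.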

Test [11] addresses X-box-binding protein 1 (Homo sapiens) (UniProt P17861). Nature of the test: ATG_Xbp1_CIS: Attagene CIS-FACTORIAL HepG2 Assay for human X-box Binding Protein 1 (XBP1) (AID 2282972). The conditions noted are these: HepG2 XBP1 cis-element reporter, Attagene multiplex; actives raise or lower the signal. The essentials:
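Read-out: fluorescent reporter mRNA fragments resolved by capillary electrophoresis after RT-PCR. Human HepG2 liver cells carried transfected cis-promoter reporter units and were exposed to chemicals for 24 hours. Gain or loss of signal fitted relative to DMSO baseline.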

Test [12] is described as follows: ATG_GAL4_TRANS: Attagene TRANS-FACTORIAL HepG2 Assay for GAL4 (Internal Marker) (AID 2282976; active = hit-call score of the fitted dose curve at least 0.9, where 1 is the maximum). Conditions: HepG2 Attagene TRANS GAL4 internal marker reporter. The essentials: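 HepG2 cells transiently transfected with multiplexed GAL4-UAS reporter constructs were dosed for 24 h. Reporter mRNA was measured by RT-PCR, 6-FAM primer extension, HpaI digestion and capillary electrophoresis, and gain of signal was fitted relative to DMSO.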

The target in test [13] is Oxysterols receptor LXR-alpha (Homo sapiens) (UniProt Q13133). As to the kind of experiment: ATG_LXRa_TRANS: Attagene TRANS-FACTORIAL HepG2 Assay for human Liver X Receptor alpha (LXRa) (AID 2282980; active = hit-call score of the fitted dose curve at least 0.9, where 1 is the maximum). The conditions noted are these: HepG2 Attagene TRANS reporter, LXRa transactivation. The essentials:
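HepG2 cells were transiently transfected with multiplexed reporter units driven by chimeric LXRa–GAL4 fusion proteins, then dosed for 24 h. Reporter mRNA was quantified by RT-PCR, fluorescent labelling and capillary electrophoresis; gain of signal fitted against DMSO baseline.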

Test [14] deals with Oxysterols receptor LXR-beta (Homo sapiens) (UniProt P55055). Nature of the test: ATG_LXRb_TRANS: Attagene TRANS-FACTORIAL HepG2 Assay for human Liver X Receptor beta (LXRb) (AID 2282981; active = hit-call score of the fitted dose curve at least 0.9, where 1 is the maximum). The conditions noted are these: HepG2 Attagene TRANS GAL4-LXRb reporter, mRNA. The essentials:
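Readout: fluorescent reporter mRNA fragments resolved by capillary electrophoresis after RT-PCR. System: transiently transfected human HepG2, exogenous LXRb-Gal4 chimera driving GAL4-UAS reporter, 24 h dosing. Activity fitted upward against DMSO baseline.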

Test [15] deals with Androgen receptor (Homo sapiens) (UniProt P10275). As to the kind of experiment: ATG_AR_TRANS: Attagene TRANS-FACTORIAL HepG2 Assay for human Androgen Receptor (AR) (AID 2282973; active = hit-call score of the fitted dose curve at least 0.9, where 1 is the maximum). The conditions noted are these: HepG2 Attagene TRANS-FACTORIAL AR reporter transcription. The essentials:
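HepG2 cells transiently transfected with multiplexed GAL4-UAS reporter units and chimeric NR-Gal4 fusion; 24 h compound exposure. Reporter mRNA measured by RT-PCR, 6-FAM labelling, HpaI digestion and capillary electrophoresis; gain-of-signal fitted relative to DMSO baseline.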

Test [16] is described as follows: ATG_M_19_TRANS: Attagene TRANS-FACTORIAL HepG2 Assay for M19 Transcription Factor (Internal Marker) (AID 2282974; active = hit-call score of the fitted dose curve at least 0.9, where 1 is the maximum). The conditions noted are these: HepG2 Attagene TRANS-FACTORIAL M19 internal marker reporter. The essentials: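 Transfected HepG2 (GAL4-UAS MRTUs), 24 h compound, TriZol RNA, DNase-treated RT, reporter PCR, FAM label, HpaI digest, CE fluorescence; gain vs DMSO.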

Test [17] concerns the target Steroid hormone receptor ERR1 (Homo sapiens) (UniProt P11474). Nature of the test: ATG_ERRa_TRANS: Attagene TRANS-FACTORIAL HepG2 Assay for human Estrogen-Related Receptor alpha (ERRa) (AID 2282971; active = hit-call score of the fitted dose curve at least 0.9, where 1 is the maximum). The conditions noted are these: HepG2 Attagene TRANS reporter, ERRa transactivation. The essentials:
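HepG2 cells transiently transfected with multiplexed GAL4-UAS reporter units reading chimeric ERRa-Gal4 activity; 24 h compound exposure. Reporter mRNA measured by RT-PCR, 6-FAM labelling, HpaI digest and capillary electrophoresis; gain of signal fitted versus DMSO baseline.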

The target of test [18] is Estrogen receptor (Homo sapiens) (UniProt P03372). Nature of the test: ATG_ERa_TRANS: Attagene TRANS-FACTORIAL HepG2 Assay for human Estrogen Receptor alpha (ERa) (AID 2282970; active = hit-call score of the fitted dose curve at least 0.9, where 1 is the maximum). Conditions: HepG2 Attagene TRANS ERa GAL4 reporter, mRNA. The essentials:
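One of 30 multiplexed endpoints from a HepG2 TRANS system, this one reports ERa-Gal4-driven reporter mRNA. Transcripts were quantified 24 hours post-dosing by fluorescent RT-PCR and capillary electrophoresis, with activity scored as induction over DMSO.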

Test [19] has as its target Glucocorticoid receptor (Homo sapiens) (UniProt P04150). Nature of the test: ATG_GR_TRANS: Attagene TRANS-FACTORIAL HepG2 Assay for human Glucocorticoid Receptor (GR) (AID 2282978; active = hit-call score of the fitted dose curve at least 0.9, where 1 is the maximum;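 note: activators score as hits since higher reporter transcript over DMSO is fitted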). Conditions: HepG2 Attagene TRANS GR reporter, mRNA transcription. The essentials: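 After 24 h incubation with test chemical, transfected HepG2 cells were lysed for RNA; reporter cDNA was amplified, FAM-labelled, HpaI-digested and sized on a capillary analyser. Signal gain relative to DMSO was scored.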

Chain of Transcription factor Sp1 (Homo sapiens) (P08047 whole entry, looked up, the tested form may be a part): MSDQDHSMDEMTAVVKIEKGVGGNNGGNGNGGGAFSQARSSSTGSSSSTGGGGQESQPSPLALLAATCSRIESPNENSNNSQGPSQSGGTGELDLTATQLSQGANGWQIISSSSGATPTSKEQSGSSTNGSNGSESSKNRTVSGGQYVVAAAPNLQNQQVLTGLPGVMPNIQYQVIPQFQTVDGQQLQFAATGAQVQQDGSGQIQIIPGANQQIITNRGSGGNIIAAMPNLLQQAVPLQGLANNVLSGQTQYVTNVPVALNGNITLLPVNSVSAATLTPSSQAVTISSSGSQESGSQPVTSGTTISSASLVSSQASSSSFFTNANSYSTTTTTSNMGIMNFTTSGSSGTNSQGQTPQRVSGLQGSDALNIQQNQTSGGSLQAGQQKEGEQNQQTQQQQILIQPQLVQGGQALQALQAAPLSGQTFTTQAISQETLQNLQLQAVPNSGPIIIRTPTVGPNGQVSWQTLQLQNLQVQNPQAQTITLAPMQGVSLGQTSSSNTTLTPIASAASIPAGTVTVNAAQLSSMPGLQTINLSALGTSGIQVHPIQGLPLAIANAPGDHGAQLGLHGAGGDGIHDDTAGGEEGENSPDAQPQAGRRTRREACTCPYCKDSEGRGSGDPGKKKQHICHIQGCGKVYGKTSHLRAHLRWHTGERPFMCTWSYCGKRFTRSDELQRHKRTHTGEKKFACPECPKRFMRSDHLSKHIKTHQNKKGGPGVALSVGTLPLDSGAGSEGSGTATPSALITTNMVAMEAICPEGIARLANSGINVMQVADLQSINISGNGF
Chain of Oxysterols receptor LXR-beta (Homo sapiens) (P55055 whole entry, looked up, the tested form may be a part): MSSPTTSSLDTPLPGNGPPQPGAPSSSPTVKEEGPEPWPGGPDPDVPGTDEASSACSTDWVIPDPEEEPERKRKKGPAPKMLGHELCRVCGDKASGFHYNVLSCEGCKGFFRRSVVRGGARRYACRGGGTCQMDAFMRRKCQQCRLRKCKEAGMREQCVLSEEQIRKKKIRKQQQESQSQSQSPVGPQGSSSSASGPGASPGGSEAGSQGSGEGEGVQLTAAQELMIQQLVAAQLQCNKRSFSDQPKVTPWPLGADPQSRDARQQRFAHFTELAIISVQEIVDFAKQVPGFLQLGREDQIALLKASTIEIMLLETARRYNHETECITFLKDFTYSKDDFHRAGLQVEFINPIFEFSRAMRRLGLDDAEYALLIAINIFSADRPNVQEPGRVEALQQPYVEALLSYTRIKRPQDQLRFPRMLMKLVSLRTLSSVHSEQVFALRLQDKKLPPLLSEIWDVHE
Chain of X-box-binding protein 1 (Homo sapiens) (P17861 whole entry, looked up, the tested form may be a part): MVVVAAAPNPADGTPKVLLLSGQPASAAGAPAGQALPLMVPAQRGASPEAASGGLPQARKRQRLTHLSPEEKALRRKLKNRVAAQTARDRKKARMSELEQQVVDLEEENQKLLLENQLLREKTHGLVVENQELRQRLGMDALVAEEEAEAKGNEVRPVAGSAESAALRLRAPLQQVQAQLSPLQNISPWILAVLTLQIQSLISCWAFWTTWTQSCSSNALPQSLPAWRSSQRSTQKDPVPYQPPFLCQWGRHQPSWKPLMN
Chain of Estrogen receptor (Homo sapiens) (P03372 whole entry, looked up, the tested form may be a part): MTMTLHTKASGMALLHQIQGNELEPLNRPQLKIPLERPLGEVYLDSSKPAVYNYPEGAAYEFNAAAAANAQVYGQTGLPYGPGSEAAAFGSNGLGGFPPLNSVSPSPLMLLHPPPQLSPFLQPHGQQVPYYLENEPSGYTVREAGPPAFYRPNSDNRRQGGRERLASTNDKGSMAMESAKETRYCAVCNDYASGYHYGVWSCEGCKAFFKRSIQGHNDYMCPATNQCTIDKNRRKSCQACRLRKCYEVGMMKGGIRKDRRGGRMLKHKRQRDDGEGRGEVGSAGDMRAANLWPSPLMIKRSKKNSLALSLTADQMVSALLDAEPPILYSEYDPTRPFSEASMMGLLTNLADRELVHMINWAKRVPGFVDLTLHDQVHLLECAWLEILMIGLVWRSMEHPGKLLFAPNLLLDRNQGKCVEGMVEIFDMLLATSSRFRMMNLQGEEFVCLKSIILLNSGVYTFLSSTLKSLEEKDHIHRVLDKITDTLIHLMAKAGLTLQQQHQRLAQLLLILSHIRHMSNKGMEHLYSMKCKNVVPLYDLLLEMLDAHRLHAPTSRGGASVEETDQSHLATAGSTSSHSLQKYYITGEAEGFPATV
Chain of Signal transducer and activator of transcription 3 (Homo sapiens) (P40763 whole entry, looked up, the tested form may be a part): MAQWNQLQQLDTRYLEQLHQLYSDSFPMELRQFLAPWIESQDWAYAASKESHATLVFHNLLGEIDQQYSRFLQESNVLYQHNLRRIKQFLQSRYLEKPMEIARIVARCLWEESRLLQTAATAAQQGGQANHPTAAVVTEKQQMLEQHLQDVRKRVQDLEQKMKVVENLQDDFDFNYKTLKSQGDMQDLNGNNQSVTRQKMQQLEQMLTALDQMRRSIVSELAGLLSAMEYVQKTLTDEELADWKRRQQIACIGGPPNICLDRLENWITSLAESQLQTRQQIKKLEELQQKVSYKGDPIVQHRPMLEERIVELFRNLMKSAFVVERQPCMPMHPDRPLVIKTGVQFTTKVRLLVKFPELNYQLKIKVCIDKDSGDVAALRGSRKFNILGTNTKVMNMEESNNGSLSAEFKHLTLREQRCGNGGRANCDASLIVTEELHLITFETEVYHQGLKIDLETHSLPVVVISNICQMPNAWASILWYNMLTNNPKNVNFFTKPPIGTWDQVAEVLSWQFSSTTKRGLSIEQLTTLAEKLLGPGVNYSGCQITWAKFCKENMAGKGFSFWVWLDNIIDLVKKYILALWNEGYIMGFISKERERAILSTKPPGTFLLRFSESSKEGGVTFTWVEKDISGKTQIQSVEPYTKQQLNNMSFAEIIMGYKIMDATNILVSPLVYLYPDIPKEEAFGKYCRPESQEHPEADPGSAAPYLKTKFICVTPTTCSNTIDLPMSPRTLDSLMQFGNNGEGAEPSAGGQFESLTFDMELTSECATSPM
Chain of Nuclear receptor subfamily 1 group I member 3 (Homo sapiens) (Q14994 whole entry, looked up, the tested form may be a part): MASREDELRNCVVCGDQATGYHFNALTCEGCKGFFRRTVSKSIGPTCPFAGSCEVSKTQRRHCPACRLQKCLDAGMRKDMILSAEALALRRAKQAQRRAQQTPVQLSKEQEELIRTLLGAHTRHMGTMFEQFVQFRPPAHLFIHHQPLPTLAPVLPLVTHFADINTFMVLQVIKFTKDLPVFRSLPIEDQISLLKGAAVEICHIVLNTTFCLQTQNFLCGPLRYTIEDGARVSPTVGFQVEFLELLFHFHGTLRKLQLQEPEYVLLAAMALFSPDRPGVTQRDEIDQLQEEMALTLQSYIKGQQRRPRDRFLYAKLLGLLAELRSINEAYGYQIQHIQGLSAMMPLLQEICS
Chain of Oxysterols receptor LXR-alpha (Homo sapiens) (Q13133 whole entry, looked up, the tested form may be a part): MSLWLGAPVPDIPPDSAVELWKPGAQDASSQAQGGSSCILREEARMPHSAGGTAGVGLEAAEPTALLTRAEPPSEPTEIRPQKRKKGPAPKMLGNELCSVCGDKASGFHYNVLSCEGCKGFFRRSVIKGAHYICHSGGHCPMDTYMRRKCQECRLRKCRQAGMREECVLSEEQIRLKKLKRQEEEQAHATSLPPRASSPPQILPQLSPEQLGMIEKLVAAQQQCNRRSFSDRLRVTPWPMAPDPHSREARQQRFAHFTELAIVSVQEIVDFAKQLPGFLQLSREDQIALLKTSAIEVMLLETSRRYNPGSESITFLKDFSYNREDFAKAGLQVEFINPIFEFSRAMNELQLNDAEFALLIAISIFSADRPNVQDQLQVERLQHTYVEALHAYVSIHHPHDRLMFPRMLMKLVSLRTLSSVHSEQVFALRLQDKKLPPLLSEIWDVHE
Chain of Steroid hormone receptor ERR1 (Homo sapiens) (P11474 whole entry, looked up, the tested form may be a part): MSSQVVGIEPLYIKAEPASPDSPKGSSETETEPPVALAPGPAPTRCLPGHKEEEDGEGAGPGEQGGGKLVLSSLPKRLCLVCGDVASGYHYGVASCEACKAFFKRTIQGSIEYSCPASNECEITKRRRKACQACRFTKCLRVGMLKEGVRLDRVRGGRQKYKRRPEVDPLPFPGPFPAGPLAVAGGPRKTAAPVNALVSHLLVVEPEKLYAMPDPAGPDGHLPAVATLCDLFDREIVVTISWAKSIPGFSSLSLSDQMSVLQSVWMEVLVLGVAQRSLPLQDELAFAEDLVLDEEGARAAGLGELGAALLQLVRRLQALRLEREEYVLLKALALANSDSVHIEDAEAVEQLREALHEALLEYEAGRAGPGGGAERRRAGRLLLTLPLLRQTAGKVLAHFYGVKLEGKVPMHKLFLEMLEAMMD
Chain of Androgen receptor (Homo sapiens) (P10275 whole entry, looked up, the tested form may be a part): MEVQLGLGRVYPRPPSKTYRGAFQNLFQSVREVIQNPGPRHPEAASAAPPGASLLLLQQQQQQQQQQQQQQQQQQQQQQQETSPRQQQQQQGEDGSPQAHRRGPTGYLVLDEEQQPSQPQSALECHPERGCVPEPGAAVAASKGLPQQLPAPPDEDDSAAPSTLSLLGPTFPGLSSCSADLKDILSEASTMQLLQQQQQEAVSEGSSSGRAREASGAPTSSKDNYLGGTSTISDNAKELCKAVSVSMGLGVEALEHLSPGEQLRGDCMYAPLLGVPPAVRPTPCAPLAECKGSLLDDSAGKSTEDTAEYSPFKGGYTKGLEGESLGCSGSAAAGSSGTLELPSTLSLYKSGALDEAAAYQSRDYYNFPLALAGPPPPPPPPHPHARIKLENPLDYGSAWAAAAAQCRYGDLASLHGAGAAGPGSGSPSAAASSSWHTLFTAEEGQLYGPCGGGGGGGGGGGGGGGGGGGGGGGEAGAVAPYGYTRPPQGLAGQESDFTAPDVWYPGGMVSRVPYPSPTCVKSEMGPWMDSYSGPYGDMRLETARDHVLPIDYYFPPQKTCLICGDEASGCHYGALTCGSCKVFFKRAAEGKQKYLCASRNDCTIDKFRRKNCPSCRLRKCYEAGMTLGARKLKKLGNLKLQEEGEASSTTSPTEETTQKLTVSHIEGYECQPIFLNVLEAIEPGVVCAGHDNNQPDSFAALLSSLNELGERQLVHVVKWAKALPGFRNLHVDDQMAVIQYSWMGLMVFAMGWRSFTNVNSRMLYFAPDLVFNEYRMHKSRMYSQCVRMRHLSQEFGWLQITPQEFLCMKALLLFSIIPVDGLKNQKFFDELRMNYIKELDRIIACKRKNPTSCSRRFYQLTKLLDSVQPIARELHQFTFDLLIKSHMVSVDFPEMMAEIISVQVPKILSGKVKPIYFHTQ

As to `[O-][Cl+2]([O-])O`, the compound was called inactive in [1], in test [2], in test [3], in test [4], in test [5] and in [6]. The result in test [7], in [8], in test [9], in test [10], in [11] and in test [12] was inactive. Moreover, the result in [13] and in test [14] was inactive.
With `CC(C)CCCCCCOC(=O)c1ccccc1C(=O)OCCCCCCC(C)C`, the compound was classed as inactive in test [1], in [2], in test [3], in test [4], in [5] and in test [6]. Moreover, the result in test [7], in [8], in [9], in [10], in test [11] and in test [15] was inactive. Also, the outcome in test [16] and in [13] was inactive.
As to `COc1cc(-c2ccc(N)c(OC)c2)ccc1N`, the call in test [1], in test [2], in [4], in test [5], in test [6] and in [7] was inactive. For the same compound, the result in test [8], in test [10], in [17], in test [16] and in [14] was inactive. Also, the AC50 (commonly the concentration giving half of the maximal activity seen) in [2] is 19.8 µM (active); in test [3], 7.03 µM (active) and 39.9 µM (active); in test [9], 27.8 µM (active) and 31 µM (active); in [11], 27.7 µM (active) and 33.6 µM (active).
As for `CC(C)c1cccc(C(C)C)c1O`, the result in test [1], in test [2], in test [3], in test [4], in test [5] and in test [6] was inactive. The compound was classed as inactive in [7], in [8], in test [9], in [10], in test [18] and in [11]. Besides, the compound was classed as inactive in [16] and in test [14].
For the compound `COP(=S)(OC)Oc1ccc(Sc2ccc(OP(=S)(OC)OC)cc2)cc1`, the compound was classed as inactive in [1], in test [2], in test [3], in test [4], in [5] and in [6]. In addition, the compound was called inactive in test [10], in test [18], in [15], in test [13] and in test [14]. Also, the AC50 was 57.7 µM (active) in test [7], 61.7 µM (active) in test [8], 9.75 µM (active) in test [9] and 6.02 µM (active) in test [11].
Consider `CC(C)c1ccc(CO)cc1`, for which the compound was classed as inactive in test [1], in test [2], in test [3], in test [4], in test [5] and in test [6]. Further, the compound was called inactive in [7], in [8], in [17], in test [11], in [16] and in test [13]. For the same compound, the results for the AC50 in [9] and in [18] were 36.2 µM (active) and 60.1 µM (active), respectively.
Take `COc1cccc(C=O)c1`: the outcome in test [1], in test [2], in test [3], in test [4], in test [5] and in [6] was inactive. The result in test [7], in test [9], in test [10], in [17], in [11] and in test [16] was inactive. Further, in [12], the compound was called inactive. Besides, in [8], the half-maximal activity concentration (AC50) is 0.175 µM (active).
Regarding `CCOP(=S)(OCC)Oc1ccc(S(C)=O)cc1` (stereo unspecified), the call in test [1], in test [2], in test [3], in [4], in [5] and in [6] was inactive. Also, the compound was classed as inactive in [7], in test [8], in test [10], in test [11], in test [16] and in test [13]. Moreover, the outcome in test [14] was inactive. The AC50 in test [9] is 31.2 µM (active).
For the compound `COP(=S)(OC)Oc1c(Cl)cc(C)cc1Cl`, the outcome in test [1], in test [2], in test [3], in test [4], in [5] and in test [6] was inactive. Further, the outcome in test [7], in [8], in [10], in test [17], in test [11] and in [16] was inactive. For the same compound, the result in test [12], in test [19] and in test [14] was inactive. For the same compound, the AC50 is 7.7 µM (active) in test [9] and 3.3 µM (active) in [18].
